Shown are actives, neighbours in structure and some others; about 6.6% of the full set was active somewhere.
Gli-Sufu block – Gli-Sufu pathway antagonists, primary screen, luciferase luminescence, Sufu-KO-LIGHT cells, uHTS | Sufu-KO-LIGHT fibroblasts, Gli luciferase reporter luminescence | inhibition, % at 5 µM | actives 0.74% (n = 340,000) | AID 588413, 2011;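 active = inhibition above about 55%, limit read from the data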;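 note: 0% = DMSO-treated cells and 100% = wells with medium but no cells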
NR3A LBD binder – binders of NR3A ligand-binding domain, primary screen, biophysical, differential scanning fluorimetry, uHTS | Glutamate receptor ionotropic, NMDA 3A (GRIN3A) ligand-binding domain | NR3A LBD differential scanning fluorimetry, Tm shift; 0% = protein alone, 100% = glycine-bound protein | Tm shift relative to glycine control, % at 25 µM | actives 2.5% (n = 340,000);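 active = melting temperature shift of at least 10% of the positive control shift, at one fixed dose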
MPTP block – mitochondrial permeability transition pore inhibitors, primary screen, biochemical, isolated mouse mitochondria, absorbance | actives 1.4% (n = 360,000) | Ca2+ swelling absorbance, 30 min | inhibition, % at 10 µM;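 active = inhibition of 50% or more, scaled per plate between neutral and stimulator controls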;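 note: 0% = DMSO wells given calcium and 100% = 1 mM EGTA wells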
Beta apoptosis – inhibitors of cytokine-induced beta cell apoptosis, primary screen, luminescence | protection from apoptosis, % (test concentration not listed) | INS-1E cytokine-induced death, ATP luminescence, 48 h; percent of positive-control rescue, neutral wells zero | actives 0.8% (n = 300,000);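 active = Every replicate reaches about 75%, or at least half do and their mean reaches it too, limit read from the data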;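 note: 0% = cytokine-treated negative control wells and 100% = positive control rescue; higher means more ATP so stronger rescue from cytokine killing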
CSC inhib – cancer stem cell viability inhibitors, primary screen, luminescence | cancer stem cell-like cells viability | inhibition, % at 7.5 µM | actives 1.1% (n = 300,000) | AID 2717, 2010; in the data active = inhibition above about 75%; tested in HMLE shEcad cells
Mdm2 MdmX PPI – inhibitors of human Mdm2-MdmX association, primary screen, cell-based, luminescence, split luciferase, SaOS-2, uHTS; SaOS-2 split-luciferase Mdm2/MdmX complementation; inhibition, % at 8 µM; actives 3% (n = 330,000); AID 485346, 2010;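 active = inhibition of at least 50% at 8 µM in the primary screen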
Target sequence (O15151 whole entry, looked up): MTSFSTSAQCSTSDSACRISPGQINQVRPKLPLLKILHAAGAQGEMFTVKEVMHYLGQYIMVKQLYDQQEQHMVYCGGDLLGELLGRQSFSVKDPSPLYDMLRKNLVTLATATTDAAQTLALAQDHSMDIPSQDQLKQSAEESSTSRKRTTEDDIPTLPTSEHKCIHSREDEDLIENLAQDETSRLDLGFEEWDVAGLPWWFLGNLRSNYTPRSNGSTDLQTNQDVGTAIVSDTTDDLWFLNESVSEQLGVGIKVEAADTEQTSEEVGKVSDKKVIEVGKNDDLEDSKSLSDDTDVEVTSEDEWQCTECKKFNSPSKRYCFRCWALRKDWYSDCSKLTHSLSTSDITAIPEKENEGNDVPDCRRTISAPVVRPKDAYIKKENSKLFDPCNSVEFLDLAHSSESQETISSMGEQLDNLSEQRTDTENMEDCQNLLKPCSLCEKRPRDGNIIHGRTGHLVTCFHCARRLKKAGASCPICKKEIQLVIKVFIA
Target sequence (Q00987 whole entry, looked up): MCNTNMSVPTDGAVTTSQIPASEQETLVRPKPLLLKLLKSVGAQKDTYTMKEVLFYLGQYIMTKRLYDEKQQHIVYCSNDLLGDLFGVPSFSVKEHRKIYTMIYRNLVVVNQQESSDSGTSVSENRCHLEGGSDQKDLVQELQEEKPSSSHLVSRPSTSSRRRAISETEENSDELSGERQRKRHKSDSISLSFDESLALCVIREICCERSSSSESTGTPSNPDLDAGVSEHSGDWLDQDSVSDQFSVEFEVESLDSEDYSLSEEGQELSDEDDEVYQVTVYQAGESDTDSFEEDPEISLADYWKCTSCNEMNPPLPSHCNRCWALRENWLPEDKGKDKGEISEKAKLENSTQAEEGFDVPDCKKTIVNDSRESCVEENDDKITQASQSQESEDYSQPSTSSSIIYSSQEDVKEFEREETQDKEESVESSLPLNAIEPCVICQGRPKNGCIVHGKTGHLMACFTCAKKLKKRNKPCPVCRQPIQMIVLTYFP
Mdm2-MdmX conf – Mdm2-MdmX complex disruptors, retested hits, confirmation, luminescence, single concentration; shares compounds with Mdm2 MdmX PPI; Mdm2-MdmX binding, luminescent assay; inhibition, % at 8 µM; actives 55% (n = 10,000); AID 489028, 2010; in the data active = inhibition above about 40%
Full FLuc ctr – full-length luciferase signal inhibition, confirmation, counter-screen for Mdm2/MdmX interaction inhibitor project, cell-based, single concentration, SaOS-2; shares compounds with Mdm2 MdmX PPI; actives 77% (n = 6,200); SaOS-2 full-length luciferase counterscreen, luminescence; inhibition, % at 8 µM; AID 504607, 2011;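 active = mean inhibition at 8 µM reaching about 37%, which flags the compound as non-specific, limit read from the data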;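 note: p53-null SaOS-2 cells with luciferase driven by a doxycycline-inducible promoter; compound on cells about two nights before reading with doxycycline added after day one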
An asterisk follows results filed as active; . = no result given.

SMILES	Gli-Sufu block	NR3A LBD binder	MPTP block	Beta apoptosis	CSC inhib	Mdm2 MdmX PPI	Mdm2-MdmX conf	Full FLuc ctr
COc1ccc(NC(=O)COC(=O)CN2C(=O)C3CCCCC3C2=O)cc1OC (stereo unspecified)	-5	6	2	-2	.	3	.	.
C/C(=N\NC(=O)C1(C)CC1(Br)Br)c1cccc(NC(=O)c2ccc(C)o2)c1 (stereo unspecified)	0	11*	0	.	15	61*	22	.
COC(=O)c1c(NC(=O)COC(=O)c2ccc(C)s2)sc2c1CCCCC2	0	0	0	1	20	52*	13	.
Cc1cccc(Nc2nnc(SCC(=O)c3c(N)n(C4CC4)c(=O)[nH]c3=O)s2)c1	-3	-2	2	0	20	22	.	.
NC1=NC[C@H](CC2CCCCC2)N1CCc1cc(C(F)(F)F)cc(C(F)(F)F)c1	6	-1	-2	40	102*	100*	81*	59*
O=C(CC(Nc1ccc(Cl)cc1Cl)C(=O)O)c1ccccc1 (stereo unspecified)	18	0	2	-1	-11	71*	80*	63*
O=C(CCCN1C(=O)/C(=C\c2cccs2)SC1=S)Nc1ccccn1	4	-6	1	4	16	70*	64*	38*
O=c1[nH]c2cc([N+](=O)[O-])ccc2c2cc(Br)ccc12	.	.	1	.	.	.	.	.
CCOC(=O)c1c(C)n(-c2ccc(C)cc2)c2ccc(OCC(O)CNCCCO)cc12 (stereo unspecified)	20	-2	31	52	28	89*	17	.
Cc1ccc(C(=O)CCC(=O)OCC(=O)N2CCN(S(=O)(=O)c3ccc(C)cc3C)CC2)cc1	0	2	0	.	.	.	.	.
N#Cc1ccc(-c2csc(NNC(=O)c3ccc(Br)cc3)n2)cc1	1	5	7	78*	9	77*	59*	10
COc1ccc(NC(=O)c2nc(C)c(C3(C)CC(c4ccccc4)=NO3)s2)cc1 (stereo unspecified)	-3	-11	0	45	64	59*	58*	72*
Cc1ccc([N+](=O)[O-])cc1NC(=S)NC(=O)c1cccs1	2	-1	1	1	-2	62*	18	.
Cc1cc(NC(=O)CCCN2C(=O)/C(=C/c3ccccc3Cl)SC2=S)no1	9	10	2	-2	-8	68*	43*	58*
O=C(NCC1CCCN1S(=O)(=O)c1cccs1)c1ccccc1F (stereo unspecified)	1	0	-3	2	-5	12	.	.
CCN1CCN(c2ccc(S(=O)(=O)N3CCCCC3)cc2NC(=O)/C=C/c2cc(OC)ccc2OC)CC1	10	2	0	11	0	100*	45*	63*
O=C(NCc1ccco1)/C(=C\c1cccnc1)NC(=O)c1ccccc1F	5	0	-2	-1	5	-26	.	.
CC1CCCCN1C(=O)CSc1nc(C2CC2)nc2c1cnn2-c1ccccc1 (stereo unspecified)	5	7	2	.	.	54*	9	.
CC(C)(C)[C@H]1C=C(C(=O)NC2CC2)O[C@@H](OCCCCO)C1	3	1	-1	-7	-11	-14	.	.
Cc1ccc(-n2[nH]c3c4c(ccc3c2=O)C(=O)c2ccccc2C4=O)cc1	-7	-3	1	2	16	22	.	.
CN(C)NC(=S)NC1(C)CCS(=O)(=O)C1 (stereo unspecified)	1	1	1	-4	-10	-9	.	.
COc1ccc(/C=N/Nc2cc(C)nc3ccc(OC)cc23)c(OC)c1	33	-1	46	117*	101*	100*	99*	51*
Cc1cc(C2CCCCC2)n(O)c(=O)c1	14	-2	0	88*	105*	74*	58*	32
Cc1ccccc1OCCSc1nnc(-c2cccnc2)n1N	0	-1	0	-5	-11	25	.	.
CCOc1ccc(CN2CCN(C(=O)c3cccc4ccccc34)CC2)cc1	47	9	-2	1	16	15	.	.
SMILES	Gli-Sufu block	NR3A LBD binder	MPTP block	Beta apoptosis	CSC inhib	Mdm2 MdmX PPI	Mdm2-MdmX conf	Full FLuc ctr
Cc1c(-c2cccc(Cl)c2)nc2ccccc2c1C(=O)OC/C(O)=C(\C#N)c1nc2ccccc2[nH]1	-20	-1	6	97*	98*	70*	11	.
CCOc1ccc(NS(=O)(=O)c2ccc3c(c2)N(C(C)=O)CC3)cc1	19	1	-1	16	-3	21	.	.
CC(C)(C)c1nn(-c2ccccc2)c2[nH]c(=O)c(CNCc3ccc4c(c3)OCO4)cc12	-1	2	5	.	.	92*	80*	64*
CC(Oc1ccc2c(c1)c1ccnc3c4ccccc4c(=O)n2c13)C(=O)NCCN1CCOCC1 (stereo unspecified)	-8	-2	1	4	-13	42	.	.
Cc1ccc(CC(=O)NCc2ccc(F)cc2)cc1	-15	-3	-1	-4	-17	58*	48*	59*
O=C(Nc1ccc(F)c(F)c1)c1ccc(-n2cncn2)c([N+](=O)[O-])c1	-1	0	0	1	-8	-15	.	.
CCc1nc(Nc2ccc(O)cc2)c2oc3ccccc3c2n1	17	.	2	6	21	51*	2	.
O=C(c1ccccc1)N1N=C(c2ccccc2O)CC1c1ccccc1 (stereo unspecified)	-10	-4	0	-1	-6	11	.	.
COC(=O)C1=C(C)N(Cc2ccccc2)C(=NCCc2c[nH]c3ccccc23)N[C@H]1c1ccccc1	6	-5	3	24	30	55*	15	.
COc1cc2c(cc1NC(=O)c1cccc([N+](=O)[O-])c1)oc1ccccc12	3	3	2	17	7	71*	15	.
COc1cc(-c2nc(C(=O)NCC3CCCO3)cc3c2[nH]c2ccccc23)cc(OC)c1OC (stereo unspecified)	22	-10	0	25	9	86*	54*	56*
COC(=O)c1c(-c2ccc(C)cc2)csc1NC(=O)Cc1ccc(OC)c(OC)c1	14	2	6	.	.	.	.	.
O=C(CCN1C(=O)/C(=C/c2ccccc2)SC1=S)NNC(=O)c1ccncc1	6	0	7	.	-4	-34	.	.

Compound activity (PubChem)
